PubChem BioAssay (EPA / NIEHS)
Inconclusive results are not listed. Activity calls are given as the source filed them. The calls were made as follows: active = hit-call score of the fitted dose curve at least 0.9, where 1 is the maximum; inconclusive = response in the unintended direction; inactive = score below 0.9.

read-out: Broad substrate specificity ATP-binding cassette transporter ABCG2 (Homo sapiens) (UniProt Q9UNQ0); test: CLD_ABCG2_6hr: CellzDirect (CLD) Gene Expression Assay for ABC Transporter (ABCG2) at 6 hours (AID 2283660)
Procedure: CLD_6hr is a cell-based, multiplexed-readout assay that uses hepatocyte, a human liver primary cell, with measurements taken at 6 hours after chemical dosing in a 96-well plate.CLD_ABCG2_6hr is one of 16 assay component(s) measured or calculated from the CLD_6hr assay. It is designed to make measurements of mRNA induction, a form of inducible reporter, as detected with chemiluminescence signals by Quantitative Nuclease Protection Assay (qNPA) technology.Data from the assay component CLD_ABCG2_6hr was analyzed at the endpoint, CLD_ABCG2_6hr, in the positive analysis fitting direction relative to DMSO as the negative control and baseline of activity. Using a type of inducible reporter, gain-of-signal activity can be used to understand changes in the reporter gene as they relate to the gene ABCG2. Furthermore, this assay endpoint can be referred to as a primary readout. To generalize the intended target to other relatable targets, this assay endpoint is annotated to the transporter intended target family, where subfamily is ABC transporter.
Human hepatocyte cultures were treated daily for two consecutive days with fresh dosing solutions containing appropriate concentrations of the 320 ToxCast chemicals (chemical identities were blinded to CellzDirect and other ToxCast collaborators), vehicle control (0.2% DMSO), and positive control inducers as summarized in Table 1. Due to the large number of treatment groups and chemicals examined, the ToxCast chemicals were divided into two groups (spanning two independent cultures of hepatocytes from separate donor preparations (Hu778: ToxCast plates 1 and 2; Hu776: ToxCast plates 3 and 4). Each preparation of human hepatocyte cultures was treated with respective vehicle control, medium only control, set of six positive controls/reference chemicals for the five hepatic receptor pathways, and a subset of eight of the ToxCast chemicals (indoxacarb, pyrithiobac-sodium, norflurazon, cyhalofop-butyl, methomyl, thiram, acetochlor, and propiconazole). These replicate data, coupled with internal replicates designed within the blinded ToxCast chemical library, provided additional data to evaluate interindividual differences between hepatocyte preparations and their potential impact on chemical profiles.Cell morphology and integrity were evaluated using phase-contrast microscopy as an indicator of hepatocyte cell health (Tyson & Green, 1987). Cultures for each treatment group (i.e., media, vehicle [0.2% DMSO], positive control inducers [multiple concentrations], and the ToxCast chemicals [multiple concentrations]) were observed and cell morphology was assessed relative to vehicle control cultures at each harvest time point (0, 6, 24, or 48 h). […] Images were evaluated at the conclusion of the study to assess changes in cell integrity and account for the effects of chemical exposure on uncharacteristic changes in concentration-dependent gene expression profiles. The results from these determinations of apparent cytotoxicity were annotated (yes/no) alongside the corresponding qNPA data for reference.At the conclusion of each treatment period, hepatocyte cultures (96-well) were washed with 1 volume of HBSS, lysed by addition of 25 ul ArrayPlate lysis buffer (HTG, Tucson, AZ), and 70 ul/well of Denaturation Oil, denatured by incubation at 95C for 10 min, and frozen at approximately -70C until analysis by nuclease protection assay (qNPA) (Roberts et al., 2007). For qNPA analysis, cell lysates were thawed at 50C for approximately 30 min, qNPA probes were added, and samples were incubated at 95C for 10 min to begin the detection process by denaturing the target RNA, dissociating the duplexes and secondary structure hybridization. At the conclusion of the hybridization period, S1 nuclease reagent was added to each sample to digest all nonprotected nucleotides at 50C for 60-90 min. […]

Sequence of Broad substrate specificity ATP-binding cassette transporter ABCG2 (Homo sapiens) (Q9UNQ0 whole entry, looked up): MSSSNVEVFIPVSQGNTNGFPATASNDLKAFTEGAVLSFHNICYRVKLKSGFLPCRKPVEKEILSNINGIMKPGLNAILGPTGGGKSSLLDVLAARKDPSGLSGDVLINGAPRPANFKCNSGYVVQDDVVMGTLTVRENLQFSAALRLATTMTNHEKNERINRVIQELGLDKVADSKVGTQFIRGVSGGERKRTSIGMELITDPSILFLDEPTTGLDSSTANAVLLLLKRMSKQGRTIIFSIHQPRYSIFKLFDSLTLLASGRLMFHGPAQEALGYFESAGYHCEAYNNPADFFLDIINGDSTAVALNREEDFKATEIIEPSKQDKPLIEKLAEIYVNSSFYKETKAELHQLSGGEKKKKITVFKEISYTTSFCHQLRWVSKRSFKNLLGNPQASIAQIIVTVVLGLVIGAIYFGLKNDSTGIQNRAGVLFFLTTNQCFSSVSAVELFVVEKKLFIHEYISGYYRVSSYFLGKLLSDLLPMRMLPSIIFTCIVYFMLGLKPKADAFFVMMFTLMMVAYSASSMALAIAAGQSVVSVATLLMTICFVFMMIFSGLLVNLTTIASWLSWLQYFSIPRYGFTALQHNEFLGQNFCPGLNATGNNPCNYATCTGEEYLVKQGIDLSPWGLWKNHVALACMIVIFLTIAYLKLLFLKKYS

Row | SMILES | outcome
1 | COC(=O)N(OC)c1ccccc1COc1ccn(-c2ccc(Cl)cc2)n1 | inactive
2 | COc1nc(C)nc(NC(=O)NS(=O)(=O)c2ccccc2CCC(F)(F)F)n1 | inactive
3 | COC(=O)c1ccccc1C(=O)OC | inactive
4 | COC(=O)C(C)Oc1ccc(Oc2ccc(Cl)cc2Cl)cc1 (configuration not stated) | inactive
5 | Cc1ccc(-c2c(Cl)nc(C#N)n2S(=O)(=O)N(C)C)cc1 | inactive
6 | CCCN(CCC)c1c([N+](=O)[O-])cc(S(N)(=O)=O)cc1[N+](=O)[O-] | inactive
7 | CCc1nn(C)c(C(=O)NCc2ccc(C(C)(C)C)cc2)c1Cl | inactive
8 | COC(=O)C=C(C)OP(=O)(OC)OC | inactive
9 | CCNc1nc(Cl)nc(NC(C)C)n1 | inactive
10 | CS/C(C)=N/OC(=O)N(C)SN(C)C(=O)O/N=C(\C)SC | inactive
11 | Fc1ccc(Oc2ccnc3cc(Cl)cc(Cl)c23)cc1 | inactive
12 | COP(N)(=O)SC (configuration not stated) | inactive
13 | CCON=C(CC)C1=C(O)CC(c2c(C)cc(C)cc2C)CC1=O (configuration not stated) | inactive
14 | C=CCC1=C(C)[C@@H](OC(=O)[C@@H]2[C@@H](C=C(C)C)C2(C)C)CC1=O | inactive
15 | O=C(Nc1ccccc1)Nc1ccnc(Cl)c1 | inactive
16 | CNC(=S)S | inactive
17 | CN(C)C(=S)SSC(=S)N(C)C | inactive
18 | N#Cc1nn(-c2c(Cl)cc(C(F)(F)F)cc2Cl)c(N)c1S(=O)C(F)(F)F (configuration not stated) | inactive
19 | OC(c1ccc(Cl)cc1)(c1cncnc1)c1ccccc1Cl (configuration not stated) | inactive

Row | SMILES | outcome
20 | CO/C=C(/C(=O)OC)c1ccccc1Oc1cc(Oc2ccccc2C#N)ncn1 | inactive
21 | Oc1ccccc1-c1ccccc1 | inactive
22 | COc1nc(NC(C)C)nc(NC(C)C)n1 | inactive
23 | N#CC(CCc1ccc(Cl)cc1)(Cn1cncn1)c1ccccc1 (configuration not stated) | inactive
24 | COc1nc(C)nc(NC(=O)NS(=O)(=O)c2ccccc2Cl)n1 | inactive
25 | CCOC(=O)CC(SP(=S)(OC)OC)C(=O)OCC (configuration not stated) | inactive
26 | CC(C)(C)c1ccc(CSc2cnn(C(C)(C)C)c(=O)c2Cl)cc1 | inactive
27 | C=CCC1=C(C)C(OC(=O)C2C(C=C(C)C)C2(C)C)CC1=O (configuration not stated) | inactive
28 | CC1COC(Cn2cncn2)(c2ccc(Oc3ccc(Cl)cc3)cc2Cl)O1 (configuration not stated) | inactive
29 | COP(=S)(OC)Oc1nc(Cl)c(Cl)cc1Cl | inactive
30 | CCCCNC(=O)n1c(NC(=O)OC)nc2ccccc21 | inactive
31 | O=C(O)COc1nc(Cl)c(Cl)cc1Cl | inactive
32 | Cc1c(F)c(F)c(COC(=O)C2C(/C=C(\Cl)C(F)(F)F)C2(C)C)c(F)c1F (configuration not stated) | inactive
33 | CCCCNC(=O)OCC#CI | inactive
34 | CCOc1cc(Oc2ccc(C(F)(F)F)cc2Cl)ccc1[N+](=O)[O-] | inactive
35 | C#CCOS(=O)OC1CCCCC1Oc1ccc(C(C)(C)C)cc1 (configuration not stated) | inactive
36 | Cc1cc(Cl)ccc1OCC(=O)O | inactive
37 | CC(C)Oc1cc(-n2nc(C(C)(C)C)oc2=O)c(Cl)cc1Cl | inactive
